# Active and inactive are the calls of the source.
# What was measured:
# [1] = compound effects on lung adenocarcinoma cell viability – A549, calcein-AM fluorescence, 48 h, basal, profiling panel (AID 1162); details: higher = more signal
# [2] = compound effects on differentiated 3T3-L1 adipocyte viability – cell-based, 3T3-L1 adipocytes, calcein-AM fluorescence, 48 h, basal, profiling panel (AID 1163); details: 3T3-L1 adipocytes viability, higher = more signal
# [3] = compound effects on hepatocellular carcinoma cell viability – HepG2, calcein-AM fluorescence, 48 h, basal, profiling panel (AID 1164); details: higher = more signal
# [4] = compound effects on multiple myeloma cell viability – MM1S, calcein-AM fluorescence, 48 h, basal, profiling panel (AID 1165); details: higher = more signal;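 further: viability of MM1S multiple myeloma cells under basal unstimulated conditions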
# [5] = calcein-AM signal in unstimulated myeloma cells – cell-based, calcein-AM fluorescence, 48 h, PK04 Diversity Set, profiling panel (AID 1166); details: RPMI8226 myeloma viability, higher = more signal;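 further: cells grown under basal conditions without added stimulus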
# [6] = JC-1 mitochondrial signal, unstimulated HepG2 cells – cell-based, JC-1 fluorescence, 24 h, 100 nL compound, profiling panel (AID 1167); details: HepG2 mitochondrial potential, higher = more signal
# [7] = JC-1 mitochondrial signal, unstimulated adipocytes – cell-based, JC-1 fluorescence, 3T3-L1 adipocytes, 24 h, 100 nL compound, profiling panel (AID 1168); details: JC-1 mitochondrial fluorescence, higher = more signal, called active from +8 up or from −8 down
# [8] = JC-1 mitochondrial signal, unstimulated myeloma cells – cell-based, JC-1 fluorescence, RPMI8226, 24 h, 100 nL compound, profiling panel (AID 1169); details: JC-1 mitochondrial potential fluorescence, higher = more signal
# [9] = JC-1 mitochondrial signal, unstimulated MM1S myeloma – cell-based, JC-1 fluorescence, 24 h, 100 nL compound, profiling panel (AID 1170); details: MM1S mitochondrial potential, higher = more signal
# [10] = resazurin metabolic signal in A549 cells – cell-based, resazurin fluorescence, 24 h, PK04 Diversity Set, profiling panel (AID 1171); details: A549 viability, higher = more signal, called active from +8 up or from −8 down
# Further: test concentration not given here.
structure (smiles),measurement,setting,value
CN(C)C(=O)[C@]1(Cc2ccccc2N=[N+]=[N-])N=C(c2ccc(OCCCO)cc2)O[C@@H]1c1ccccc1,z-score,[1],-0.54
same,z-score,[2],-0.958
same,z-score,[3],0.351
same,z-score,[4],-1.02
same,z-score,[5],-2.57
same,z-score,[6],0.397
same,z-score,[7],0.6 (inactive)
same,z-score,[8],-1.1
same,z-score,[9],-1.27
same,z-score,[10],-0.32 (inactive)
CN(C)C(=O)[C@@]1(Cc2ccccc2CN=[N+]=[N-])N=C(c2ccc(OCCCO)cc2)O[C@H]1c1ccccc1,z-score,[1],-0.62
same,z-score,[2],-0.476
same,z-score,[3],-1.18
same,z-score,[4],-3.03
same,z-score,[5],-3.94
same,z-score,[6],-0.807
same,z-score,[7],-0.215 (inactive)
same,z-score,[8],-0.988
same,z-score,[9],-2.52
same,z-score,[10],-0.325 (inactive)
C=CC[C@@]1(C(=O)N(C)C)N=C(c2ccc(OCCCO)cc2)O[C@@H]1c1ccccc1N=[N+]=[N-],z-score,[1],0.459
same,z-score,[2],-0.423
same,z-score,[3],0.571
same,z-score,[4],-0.761
same,z-score,[5],-1.51
same,z-score,[6],-0.328
same,z-score,[7],1.04 (inactive)
same,z-score,[8],-0.874
same,z-score,[9],-1.31
same,z-score,[10],-1.48 (inactive)
COCCOC(=O)N1C(=O)[C@@]2(c3cc(C#Cc4ccc(OC)cc4)ccc31)[C@H](c1ccccc1OCCO)N1[C@H](c3ccccc3)[C@H](c3ccccc3)OC(=O)[C@H]1[C@@H]2C(=O)N1CCN(c2ncccn2)CC1,z-score,[1],0.204
same,z-score,[2],-0.226
same,z-score,[3],0.348
same,z-score,[4],-0.653
same,z-score,[5],0.149
same,z-score,[6],0.356
same,z-score,[7],2.41 (inactive)
same,z-score,[8],-0.72
same,z-score,[9],-1.37
same,z-score,[10],-0.692 (inactive)
CC1(C)[C@@H]2CC(C(O)C3C=CC4C(=O)N(c5ccccc5)C(=O)C4N3Nc3ccccc3)=C[C@H]1C2 (stereo not given in full),z-score,[1],-1.66
same,z-score,[2],-1.16
same,z-score,[3],-1.16
same,z-score,[4],-0.528
same,z-score,[5],-0.209
same,z-score,[6],-1.79
same,z-score,[7],-1.46 (inactive)
same,z-score,[8],0.263
same,z-score,[9],-0.527
same,z-score,[10],-0.158 (inactive)
COc1ccc(NN2C(C(O)c3ccc([N+](=O)[O-])cc3)C=CC3C(=O)N(C4CCCCC4)C(=O)C32)cc1 (stereo not given),z-score,[1],0.0649
same,z-score,[2],-1.33
same,z-score,[3],0.52
same,z-score,[4],0.538
same,z-score,[5],-0.465
same,z-score,[6],-0.0181
same,z-score,[7],0.369 (inactive)
same,z-score,[8],0.919
same,z-score,[9],-1.71
same,z-score,[10],1.01 (inactive)
COc1cc2c(cc1OC)CN(C(=O)[C@H]1[C@@H]3C(=O)O[C@@H](c4ccccc4)[C@@H](c4ccccc4)N3[C@@H](c3ccc(O)cc3)[C@]13C(=O)Nc1ccc(C#CCNC(N)=O)cc13)CC2,z-score,[1],-0.697
same,z-score,[2],0.448
same,z-score,[3],0.148
same,z-score,[4],0.703
same,z-score,[5],0.168
same,z-score,[6],-1.31
same,z-score,[7],0.635 (inactive)
same,z-score,[8],0.22
same,z-score,[9],-0.222
same,z-score,[10],-0.0437 (inactive)
Cc1ccc(S[C@]2(C(=O)NCC(C)C)CC(=O)N(Cc3cc(C(F)(F)F)cc(C(F)(F)F)c3)[C@@H]2c2ccc(CO)cc2I)cc1,z-score,[1],-0.431
same,z-score,[2],0.299
same,z-score,[3],-0.588
same,z-score,[4],-3.16
same,z-score,[5],-2.29
same,z-score,[6],-0.523
same,z-score,[7],-0.3 (inactive)
same,z-score,[8],-0.39
same,z-score,[9],-1.01
same,z-score,[10],-0.227 (inactive)
Cc1ccc(S[C@]2(C(=O)NCC(F)(F)F)CC(=O)N(C(C)C)[C@@H]2c2ccc(CO)cc2I)cc1,z-score,[1],0.553
same,z-score,[2],0.837
same,z-score,[3],-0.0366
same,z-score,[4],-2.2
same,z-score,[5],-2.73
same,z-score,[6],0.409
same,z-score,[7],-0.374 (inactive)
same,z-score,[8],-0.815
same,z-score,[9],-1.12
same,z-score,[10],0.683 (inactive)
CCCCc1cn(C[C@H](Cc2ccccc2)NC(=O)N[C@H](CO)CCc2oc(C(C)=O)c(C(=O)OC)c2C(=O)OC)nn1,z-score,[1],-0.601
same,z-score,[2],0.813
same,z-score,[3],0.132
same,z-score,[4],0.787
same,z-score,[5],-1.22
same,z-score,[6],0.173
same,z-score,[7],0.273 (inactive)
same,z-score,[8],0.24
same,z-score,[9],1
same,z-score,[10],-0.571 (inactive)
C=CCC(OC(C)=O)[C@@H]1[C@@H](N(Cc2ccc(-c3cccc(C(F)(F)F)c3)o2)C(=O)c2ccc(-c3ccccc3)cc2)c2cc(OCCCO)ccc2N1C(=O)c1ccc(-c2ccccc2)cc1 (stereo not given in full),z-score,[1],0.0361
same,z-score,[2],0.114
same,z-score,[3],0.104
same,z-score,[4],0.365
same,z-score,[5],-0.297
same,z-score,[6],1.25
same,z-score,[7],-0.581 (inactive)
same,z-score,[8],0.287
same,z-score,[9],0.872
same,z-score,[10],-0.176 (inactive)
CCCCCN1CC=CC23O[C@@H]4/C=C\CCCOC(=O)C4[C@H]2C(=O)N(CCCO)[C@@H]3C1=O (stereo not given in full),z-score,[1],-0.335
same,z-score,[2],1.65
same,z-score,[3],-0.495
same,z-score,[4],0.759
same,z-score,[5],0.424
same,z-score,[6],-0.472
same,z-score,[7],-0.0755 (inactive)
same,z-score,[8],0.362
same,z-score,[9],0.286
same,z-score,[10],0.937 (inactive)
CCOC(=O)C=Cc1cc([N+](=O)[O-])ccc1O,z-score,[1],-0.563
same,z-score,[2],1.39
same,z-score,[3],-1.27
same,z-score,[4],0.112
same,z-score,[5],-2.29
same,z-score,[6],-1.91
same,z-score,[7],0.428 (inactive)
same,z-score,[8],-0.403
same,z-score,[9],-0.889
same,z-score,[10],0.384 (inactive)
CN(C)CCCNC(=O)[C@@]1(c2ccc([N+](=O)[O-])cc2)CC(=O)N(C2CCCCC2)[C@@H]1c1ccc(CO)cc1I,z-score,[1],-4.33
same,z-score,[2],0.184
same,z-score,[3],-5.13
same,z-score,[4],-3.86
same,z-score,[5],-4.36
same,z-score,[6],-3.14
same,z-score,[7],0.499 (inactive)
same,z-score,[8],-0.952
same,z-score,[9],-2.31
same,z-score,[10],-6.55 (inactive)
COC(=O)c1c(CC[C@@H](CO)NC(=O)N[C@@H](C)Cn2cc(C3(O)CCCCC3)nn2)oc(C(C)=O)c1C(=O)OC,z-score,[1],0.0154
same,z-score,[2],0.93
same,z-score,[3],-0.0256
same,z-score,[4],0.0508
same,z-score,[5],-1.82
same,z-score,[6],-0.637
same,z-score,[7],1.17 (inactive)
same,z-score,[8],-0.44
same,z-score,[9],0.414
same,z-score,[10],-1.04 (inactive)
